According to ChEMBL document CHEMBL3988442, “University of Dundee, Small-Polar-MMV Screening Library” (2021):
For some of these results: Potency and affinity values are given separately.

Key:
Parameters in all cases: scale not given: direction of the effect not stated beside the values
[1] = target: Protein translocase subunit SecA (Escherichia coli (strain K12)) (UniProt P10408); test: Assay to Identify E. coli SecA ATPase Inhibitors; type: functional; conditions: 30 µM
[2] = target: T1, Ubiquitin-activating enzyme e1, putative (Leishmania donovani (strain BPK282A1)) (UniProt E9BSI1); test: Leishmania donovani Ubiquitin Activating Enzyme (LdE1); type: functional; conditions: 30 µM
T1 sequence (whole entry): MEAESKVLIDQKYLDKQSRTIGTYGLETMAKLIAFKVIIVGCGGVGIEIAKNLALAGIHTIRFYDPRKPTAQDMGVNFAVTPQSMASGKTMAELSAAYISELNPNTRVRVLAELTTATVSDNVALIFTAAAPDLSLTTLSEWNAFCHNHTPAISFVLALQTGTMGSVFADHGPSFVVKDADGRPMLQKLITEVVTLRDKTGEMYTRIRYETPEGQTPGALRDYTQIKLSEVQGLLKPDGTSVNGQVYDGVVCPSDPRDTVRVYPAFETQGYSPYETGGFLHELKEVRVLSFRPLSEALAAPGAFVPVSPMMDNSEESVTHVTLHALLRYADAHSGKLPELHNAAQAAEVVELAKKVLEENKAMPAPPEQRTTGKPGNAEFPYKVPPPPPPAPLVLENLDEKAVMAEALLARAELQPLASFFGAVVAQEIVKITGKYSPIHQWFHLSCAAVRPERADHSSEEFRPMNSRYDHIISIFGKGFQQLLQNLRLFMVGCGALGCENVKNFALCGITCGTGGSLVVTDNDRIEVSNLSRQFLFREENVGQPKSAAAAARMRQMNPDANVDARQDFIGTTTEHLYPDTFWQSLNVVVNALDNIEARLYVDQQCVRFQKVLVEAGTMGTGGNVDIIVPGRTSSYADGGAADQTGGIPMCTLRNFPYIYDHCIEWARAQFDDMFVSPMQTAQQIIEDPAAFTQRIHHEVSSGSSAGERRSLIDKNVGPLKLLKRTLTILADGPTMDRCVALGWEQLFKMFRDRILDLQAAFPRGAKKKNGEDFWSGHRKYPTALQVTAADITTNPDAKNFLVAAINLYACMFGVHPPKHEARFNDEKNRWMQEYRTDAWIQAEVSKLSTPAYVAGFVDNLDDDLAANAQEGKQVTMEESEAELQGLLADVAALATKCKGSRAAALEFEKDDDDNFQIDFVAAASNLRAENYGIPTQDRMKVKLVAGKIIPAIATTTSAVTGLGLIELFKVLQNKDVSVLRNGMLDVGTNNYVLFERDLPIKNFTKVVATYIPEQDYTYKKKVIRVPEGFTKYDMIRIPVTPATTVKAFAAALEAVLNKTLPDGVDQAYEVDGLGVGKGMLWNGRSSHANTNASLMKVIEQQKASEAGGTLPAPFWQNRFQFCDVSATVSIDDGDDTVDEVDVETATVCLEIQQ

[3] = target: AMP-activated protein kinase, AMPK (Homo sapiens) (UniProt P54646+O43741+P54619+Q9UGJ0+Q9Y478+Q13131+Q9UGI9); test: AMP-dependent Kinase enzyme assay. An in vitro enzyme assay that detects ADP turnover that is directly proportional to AMPK activity. This uses naive AMPK that is activated during the assay with MK-8722; type: functional; conditions: 30 µM
[4] = target: Sialic acid-binding Ig-like lectin 9 (Homo sapiens) (UniProt Q9Y336); test: Hs-Siglec9 ALPHAscreen SOP 20170721; conditions: 10 µM
Sialic acid-binding Ig-like lectin 9 (Homo sapiens), sequence (Q9Y336 whole entry): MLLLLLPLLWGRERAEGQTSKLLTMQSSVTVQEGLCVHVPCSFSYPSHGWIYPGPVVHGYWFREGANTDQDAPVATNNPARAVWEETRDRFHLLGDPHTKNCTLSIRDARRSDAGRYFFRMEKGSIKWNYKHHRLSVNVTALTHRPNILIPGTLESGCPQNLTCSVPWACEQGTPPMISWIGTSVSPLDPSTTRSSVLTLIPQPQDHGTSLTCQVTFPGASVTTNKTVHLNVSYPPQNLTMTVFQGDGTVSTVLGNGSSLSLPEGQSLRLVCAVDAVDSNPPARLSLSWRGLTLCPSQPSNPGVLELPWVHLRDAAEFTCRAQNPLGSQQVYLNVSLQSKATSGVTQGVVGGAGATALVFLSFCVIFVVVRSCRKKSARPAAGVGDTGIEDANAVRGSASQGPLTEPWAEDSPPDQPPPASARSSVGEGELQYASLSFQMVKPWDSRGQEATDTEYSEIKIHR

Trypanosoma cruzi = test: Trypanosoma cruzi phosphomannomutase and mannose-1-phosphate guanylyltransferase assay; type: functional; conditions: 10 µM
[5] = target: T2, Arginase-2, mitochondrial (Homo sapiens) (UniProt P78540); test: in vitro enzyme assay to detect the production of urea directly proportional to the activity of Arginase II; type: functional; conditions: 33.3 µM; note: in the data most compounds retested in dose-response had high values
T2 sequence (whole entry): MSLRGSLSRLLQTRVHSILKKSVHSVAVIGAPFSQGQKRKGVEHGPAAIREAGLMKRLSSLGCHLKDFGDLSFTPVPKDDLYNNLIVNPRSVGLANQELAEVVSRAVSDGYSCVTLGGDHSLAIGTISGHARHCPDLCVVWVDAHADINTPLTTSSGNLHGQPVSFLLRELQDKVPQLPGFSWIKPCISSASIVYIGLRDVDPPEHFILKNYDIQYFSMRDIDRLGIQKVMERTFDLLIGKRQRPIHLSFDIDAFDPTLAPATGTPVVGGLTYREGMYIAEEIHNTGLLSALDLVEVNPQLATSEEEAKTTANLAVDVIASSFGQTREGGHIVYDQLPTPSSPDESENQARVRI

[6] = target: T3, Proteasome subunit beta (Trypanosoma cruzi) (UniProt O96673); test: Trypanosoma cruzi proteasome chymotrypsin-like activity (TcProtChymo) assay.; note: in the data most compounds retested in dose-response had high values; type: functional; conditions: 9.37 µM
T3 sequence (whole entry): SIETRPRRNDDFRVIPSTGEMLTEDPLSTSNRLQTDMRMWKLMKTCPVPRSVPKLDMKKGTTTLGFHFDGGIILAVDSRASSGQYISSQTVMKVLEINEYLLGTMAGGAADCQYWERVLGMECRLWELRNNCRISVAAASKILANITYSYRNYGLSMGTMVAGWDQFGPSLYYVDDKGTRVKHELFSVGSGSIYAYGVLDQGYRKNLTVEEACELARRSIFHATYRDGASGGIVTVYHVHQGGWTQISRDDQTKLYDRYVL

Homo sapiens = organism: Homo sapiens; test: To identify inhibition of the IFN signalling (Jak-Stat) pathway via expression of an eGFP reporter gene under the control of an IFN-stimulated response element (ISRE) containing MxA promoter.; type: functional; conditions: 30 µM
[7] = target: T4, Tyrosyl-tRNA synthetase, putative (Trypanosoma cruzi (strain CL Brener)) (UniProt Q4DSP6); test: Trypanosoma cruzi tyrosyl tRNA synthetase (TcYRS) _High Tyrosine SOP; type: functional; conditions: 30 µM; note: in the data most compounds retested in dose-response had high values
T4 sequence (whole entry): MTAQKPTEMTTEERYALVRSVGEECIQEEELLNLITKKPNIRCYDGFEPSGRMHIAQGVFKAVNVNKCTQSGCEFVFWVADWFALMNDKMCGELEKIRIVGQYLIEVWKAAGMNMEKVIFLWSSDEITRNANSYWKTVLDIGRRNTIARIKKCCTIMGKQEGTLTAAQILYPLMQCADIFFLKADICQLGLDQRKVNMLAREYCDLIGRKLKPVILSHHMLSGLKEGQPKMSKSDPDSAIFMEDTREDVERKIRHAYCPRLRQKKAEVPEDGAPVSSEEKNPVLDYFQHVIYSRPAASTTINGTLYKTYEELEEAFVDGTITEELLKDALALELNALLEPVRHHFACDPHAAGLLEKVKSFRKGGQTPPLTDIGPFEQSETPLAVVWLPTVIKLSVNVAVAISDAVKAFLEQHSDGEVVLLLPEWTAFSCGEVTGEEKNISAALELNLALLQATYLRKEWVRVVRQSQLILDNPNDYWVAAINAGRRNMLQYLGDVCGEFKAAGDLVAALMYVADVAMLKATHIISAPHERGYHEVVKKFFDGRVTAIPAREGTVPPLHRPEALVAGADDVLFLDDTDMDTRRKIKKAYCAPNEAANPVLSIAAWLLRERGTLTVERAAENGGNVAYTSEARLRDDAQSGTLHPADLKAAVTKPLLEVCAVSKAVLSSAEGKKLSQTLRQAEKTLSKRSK

[8] = target: T4, Tyrosyl-tRNA synthetase, putative (Trypanosoma cruzi (strain CL Brener)); test: Trypanosoma cruzi tyrosyl tRNA synthetase (TcYRS) SOP; type: functional; conditions: 30 µM
[9] = target: Chromo domain-containing protein 1 (Saccharomyces cerevisiae (strain ATCC 204508 / S288c) (Baker's yeast)) (UniProt P32657); test: ScCHD-1 Enzyme Inhibition Assay; type: functional; conditions: 30 µM; note: in the data most compounds retested in dose-response had high values
Chromo domain-containing protein 1 (Saccharomyces cerevisiae (strain ATCC 204508 / S288c) (Baker's yeast)), sequence (P32657 whole entry, the tested form may be a part): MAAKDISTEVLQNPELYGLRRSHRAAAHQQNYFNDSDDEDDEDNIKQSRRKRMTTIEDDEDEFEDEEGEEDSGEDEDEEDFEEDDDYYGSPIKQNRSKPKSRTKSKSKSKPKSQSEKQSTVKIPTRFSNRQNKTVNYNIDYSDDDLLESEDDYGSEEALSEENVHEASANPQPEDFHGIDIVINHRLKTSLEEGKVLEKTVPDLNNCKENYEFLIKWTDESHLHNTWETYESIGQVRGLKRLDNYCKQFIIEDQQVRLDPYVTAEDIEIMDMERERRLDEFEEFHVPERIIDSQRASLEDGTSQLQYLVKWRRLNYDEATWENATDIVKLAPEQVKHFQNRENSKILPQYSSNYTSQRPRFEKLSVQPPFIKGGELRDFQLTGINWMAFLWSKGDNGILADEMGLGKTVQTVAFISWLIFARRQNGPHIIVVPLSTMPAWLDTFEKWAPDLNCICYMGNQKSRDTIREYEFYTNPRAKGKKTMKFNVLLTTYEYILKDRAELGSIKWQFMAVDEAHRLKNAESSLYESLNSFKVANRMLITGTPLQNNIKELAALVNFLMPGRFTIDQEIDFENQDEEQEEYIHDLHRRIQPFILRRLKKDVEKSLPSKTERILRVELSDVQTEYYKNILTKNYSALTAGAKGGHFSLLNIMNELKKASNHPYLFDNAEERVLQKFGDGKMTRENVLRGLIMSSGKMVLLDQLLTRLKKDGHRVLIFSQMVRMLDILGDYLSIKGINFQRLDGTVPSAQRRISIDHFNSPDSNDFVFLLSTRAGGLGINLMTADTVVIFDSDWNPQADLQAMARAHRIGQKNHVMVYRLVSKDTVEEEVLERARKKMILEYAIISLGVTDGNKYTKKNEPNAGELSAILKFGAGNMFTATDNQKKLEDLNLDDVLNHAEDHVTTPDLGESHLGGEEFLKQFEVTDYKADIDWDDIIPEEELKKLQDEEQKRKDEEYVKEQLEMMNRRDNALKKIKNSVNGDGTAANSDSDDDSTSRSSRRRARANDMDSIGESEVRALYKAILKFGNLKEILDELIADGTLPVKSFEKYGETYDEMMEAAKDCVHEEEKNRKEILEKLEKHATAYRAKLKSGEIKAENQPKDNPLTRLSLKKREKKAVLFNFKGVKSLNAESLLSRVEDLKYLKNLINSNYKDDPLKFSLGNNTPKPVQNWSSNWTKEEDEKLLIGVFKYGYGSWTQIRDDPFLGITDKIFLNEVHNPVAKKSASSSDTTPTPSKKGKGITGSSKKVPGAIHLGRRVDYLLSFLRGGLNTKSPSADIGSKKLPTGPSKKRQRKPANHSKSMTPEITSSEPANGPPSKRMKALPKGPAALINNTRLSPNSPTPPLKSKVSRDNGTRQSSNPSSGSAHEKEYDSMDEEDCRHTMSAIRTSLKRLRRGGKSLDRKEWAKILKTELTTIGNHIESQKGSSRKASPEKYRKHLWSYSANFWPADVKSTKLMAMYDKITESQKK

Protein translocase subunit SecA (Escherichia coli (strain K12)), sequence (P10408 whole entry): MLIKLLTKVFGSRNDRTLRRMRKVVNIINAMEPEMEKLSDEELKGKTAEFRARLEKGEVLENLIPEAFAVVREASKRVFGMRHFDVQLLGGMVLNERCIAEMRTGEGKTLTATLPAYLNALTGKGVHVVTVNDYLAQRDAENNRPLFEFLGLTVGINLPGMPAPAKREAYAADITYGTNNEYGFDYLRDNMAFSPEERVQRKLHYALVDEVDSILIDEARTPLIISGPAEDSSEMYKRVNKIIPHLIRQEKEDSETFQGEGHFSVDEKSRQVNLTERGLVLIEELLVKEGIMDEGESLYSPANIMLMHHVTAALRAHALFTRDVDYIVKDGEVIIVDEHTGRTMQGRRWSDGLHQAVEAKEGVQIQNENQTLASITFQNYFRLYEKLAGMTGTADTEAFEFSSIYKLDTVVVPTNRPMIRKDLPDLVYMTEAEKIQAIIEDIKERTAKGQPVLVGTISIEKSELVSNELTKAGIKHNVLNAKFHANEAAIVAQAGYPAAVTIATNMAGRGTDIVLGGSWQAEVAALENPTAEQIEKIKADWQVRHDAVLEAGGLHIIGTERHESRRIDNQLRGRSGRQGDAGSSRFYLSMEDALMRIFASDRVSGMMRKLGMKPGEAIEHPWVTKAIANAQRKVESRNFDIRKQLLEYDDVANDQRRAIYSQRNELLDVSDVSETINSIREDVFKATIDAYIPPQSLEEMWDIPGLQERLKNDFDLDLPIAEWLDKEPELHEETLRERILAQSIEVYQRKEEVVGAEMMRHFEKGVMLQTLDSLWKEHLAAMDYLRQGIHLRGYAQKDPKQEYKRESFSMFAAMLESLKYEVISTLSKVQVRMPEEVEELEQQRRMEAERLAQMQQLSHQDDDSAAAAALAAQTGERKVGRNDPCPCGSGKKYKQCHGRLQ

SMILES | Percent Effect [1] [%] | Percent Effect [2] [%] | Percent Effect [3] [%] | Percent Effect [4] [%] | Percent Effect (Trypanosoma cruzi) [%] | Percent Effect [5] [%] | Percent Effect [6] [%] | Percent Effect (Homo sapiens) [%] | Percent Effect [7] [%] | Percent Effect [8] [%] | Percent Effect [9] [%]
Cc1cccc(C(=O)NCc2ccnc(N(C)C)c2)n1 | 1.73 | -5.2 | 2.32 | 6.58 | -3.04 | 2.32 | 3.15 | 15.9 | 0 | -37.6 | 8
Cc1nc(C(C)(C)NC(=O)Nc2ccccc2)no1 | -11.3 | -2.74 | 2.23 | -0.244 | -3.53 | 3.18 | 6.92 | 17.2 | -2.15 | 0 | -0.168
CN(Cc1ccsc1)C(=O)c1cccc(F)c1 | -5.35 | 20.8 | 1.32 | 3.27 | -2.06 | -1.07 | 5.74 | 9.71 | 3.88 | 19.5 | -9.1
Cc1csc(C2CCCCN2C(=O)CN(C)C2CC2)n1 (stereo not given) | 1.03 | -13.9 | 0.541 | -1.97 | 2.56 | -2.37 | 8.75 | -15.9 | 1.04 | 5.06 | 9.83
CC(NC(=O)N(C)Cc1ccsc1)c1ccc2c(c1)CCC(=O)N2 (stereo not given) | -0.422 | 15.8 | 5 | 7.35 | 1.13 | -3.06 | 1.67 | 3.81 | 1.47 | 17.1 | -3.52
CN1CC(=O)N(c2cccc(F)c2)CC12CCN(Cc1cccnc1)C2 (stereo not given) | 1.08 | 7.79 | 4.97 | 4.25 | -2.46 | 12.3 | 12.9 | 7.53 | 3.17 | 11.5 | -1.97
Cc1nc(Nc2nccs2)cc(C2CCCN2C2CCOCC2)n1 (stereo not given) | -6.58 | 12.2 | 4.38 | 1.96 | 4.35 | -3.48 | 8.89 | 6.9 | 6.45 | 14.3 | -16.1
CCc1noc(C2CCCCN2C(=O)c2nnc3ccccc3n2)n1 (stereo not given) | -4.1 | 9.33 | -3.18 | -0.0891 | 3.54 | -7.57 | 14.6 | -16.9 | 11.6 | 17.9 | -14.2
Cn1cnc(S(=O)(=O)NCCCN2CCOCC2)c1Cl | -3.33 | 2.7 | -5.32 | -2.1 | -10.5 | 26.1 | 7.21 | 16.1 | 4.43 | 3.7 | -8.3
CCn1nccc1CNC(=O)NC1CCCCC1 | -3.38 | 7.79 | 7.6 | -2.52 | -7.18 | 0 | 9.98 | 12 | 1.07 | 3.7 | -2.19
c1cnc(-c2nc(CN3CCCC(Cn4cncn4)C3)cs2)nc1 (stereo not given) | -3.67 | 8.11 | -6.35 | 6.78 | -4.81 | -0.802 | 11 | 10.9 | 6.4 | 6.17 | -4.11
Cc1nnc(C(C)NCC2(c3ccc(Cl)cc3)CCCC2)o1 (stereo not given) | -2.66 | -8.11 | -5.55 | 5.04 | -1.74 | -4.76 | 7.07 | 19.5 | 0.529 | -4.88 | 0.504
CN(C)C(=O)CC1CC2(CCN(c3ncccn3)CC2)c2ccccc21 (stereo not given) | -7.49 | 5.41 | 5.36 | -1.25 | 3.32 | 2.92 | 4.14 | 6.8 | 5.94 | 3.66 | -4.19
CC(C)n1cnc2c1C(C(=O)NCCC#N)N(Cc1ccccc1)CC2 (stereo not given) | -5.9 | 16 | -5.79 | 0.457 | 4.44 | -40 | 14 | -0.451 | 2.08 | 15 | -7.21
CN1CCC(c2cccc(Cc3ccc(F)cc3)n2)CC1 | -4.16 | -1.35 | 11.1 | -2.02 | 0.395 | -6.26 | 6.08 | 2.47 | 2.15 | -1.3 | -7.17
CCc1ncc(CNC2CC(=O)N(CCc3cccc(Cl)c3)C2)cn1 (stereo not given) | -5.45 | 13.7 | -3.73 | 5.67 | 7.54 | -3.59 | 6.76 | 0.221 | 6.25 | 11.1 | -2.3
Cc1cc(N2CCN(Cc3ccc(C)o3)CC2)cc(C)n1 | -4.6 | 5.33 | -0.471 | 15 | 1.46 | 2.08 | 20.2 | 2.05 | 8.2 | 16.1 | -6.19
CC(NCc1ccncc1)c1cc(F)ccc1N1CCN(C)CC1 (stereo not given) | -1.22 | 5.41 | -10.4 | 21 | 6.16 | 15.6 | 5.58 | -10.1 | 2.15 | 11.1 | -9.91
Cc1nc(C)n(CC2CN(c3nnc(C)c(C)c3C#N)CCO2)n1 (stereo not given) | -5.18 | 7.89 | 1.44 | 6.73 | 1.13 | 2.68 | 8.52 | 1.18 | 7.35 | 12.2 | 0.234
Clc1ccc2oc(C3CCN(Cc4cccnc4)CC3)nc2c1 | 0.753 | 13.5 | 5.18 | 16.9 | 5.02 | -10.5 | 15.5 | 32.2 | -0.529 | 12.2 | -6.96
